Laboratory results from PubChem BioAssay.
Inconclusive results are not listed. The source made the active and inactive calls.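 Rule for the calls, unless noted: active = inhibition above the screen-wide mean plus 3 SD, about 51%; inactive = the rest.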

Key:
[1] = rapamycin-like changes in RPL19A-GFP expression – cell-based, S. cerevisiae, multiplex flow cytometry, primary screen (AID 1862; in the data active = percent of DMSO control GFP below about 86%;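 note: lower values mimic rapamycin by blocking the RPL19A rise seen in DMSO cells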); details: S. cerevisiae RPL19A-GFP strain, flow cytometry fluorescence, 3 h; at 10 µM; stronger effect = lower value
[2] = TOR pathway GLN3 branch reporter MEP2-GFP changes – S. cerevisiae, multiplex flow cytometry, primary screen (AID 1867;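 active = GFP response, as percent of the DMSO control, above the screen-wide mean plus 3 SD, about 139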;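 note: median GFP channel fluorescence of barcode-gated MEP2-GFP cells measured by flow cytometry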); details: S. cerevisiae MEP2-GFP strain, 3 h, at 10 µM, stronger effect = higher value, 100% means same as DMSO wells
[3] = TOR pathway RTG branch CIT2 reporter changes – S. cerevisiae, GFP fusion, multiplex flow cytometry, primary screen (AID 1870;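 active = percent response above a set limit, the screen-wide mean plus 3 SD, cut at about 130% in these data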;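 note: barcoded CIT2-GFP strain pooled with four other GFP strains with rapamycin as positive control; median GFP fluorescence per well over plate mean of DMSO wells so 100% = DMSO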); details: S. cerevisiae CIT2-GFP expression, 3 h, at 10 µM, stronger effect = higher value
[4] = TOR pathway LAP4-GFP level changes – S. cerevisiae, multiplex flow cytometry, primary screen (AID 1873;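 active = GFP signal, as percent of the solvent control, above the screen mean plus 3 SD, about 149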); details: S. cerevisiae LAP4-GFP expression, 3 h, at 10 µM, stronger effect = higher value
[5] = yeast AGP1-GFP level changes, GLN3 branch – cell-based, multiplex flow cytometry, S. cerevisiae, primary screen (AID 1887;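 active = GFP signal above the screen-wide mean plus 3 SD, that is over about 124.5% of the solvent control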;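 note: AGP1-GFP fusion strain of S. cerevisiae within a five-strain barcoded multiplex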); details: 3 h, at 10 µM, stronger effect = higher value
[6] = reduced mouse 2C T cell binding to pMHC/ICAM-1 vesicles – MLPCN validation set, flow cytometry, LFA-1/ICAM-1 modulator project, pilot screen (AID 2523;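 active = response below a set limit, under 55% cells CD8-positive and vesicle-bound, and CD8 cells' 90th-percentile brightness under 279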;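 for vesicle binding response: mean PE anti-B7-1 fluorescence of CD8+ cells relative to row control; 100% = QL9-loaded vesicles with DMSO vehicle in the same plate row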); details: 2C mouse CD8+ T cells, at 7 µM, stronger effect = lower value; double positive events: measured here: CD8+/vesicle+ event percentage
[7] = biological target: Integrin beta-1 (Homo sapiens) + Integrin alpha-4 (Homo sapiens) (UniProt P13612+P05556); experiment: alpha4beta1 integrin LIBS antibody binding reduction – U937 cells, HUTS-21 mAb, flow cytometry, validation set, VLA-4 allosteric modulator project, pilot screen (AID 2674;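 active = inhibition above 50%, about 3 SD of the validation set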;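 note: antibody binding induced by the VLA-4 ligand LDV present at three times its Kd; 0% = LDV ligand with antibody and no compound and 100% = antibody without LDV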); details: HUTS-21 LIBS mAb binding, at 6.7 µM, stronger effect = higher value, binding induced by LDV ligand
[8] = calorie-restriction mimetic ROS inhibitors, yeast – validation compound set, pilot screen (AID 2706;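 active = superoxide response below 65% of plate, a cut near 3 SD across the whole screen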;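 note: yeast exposed to compound for one week at 30 degrees C before staining; 100% = mean of all compound wells on the same plate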); details: S. cerevisiae aging, superoxide DHE fluorescence; at 10 µM, stronger effect = lower value
[9] = biological target: Beta-adrenergic receptor kinase 1 (Homo sapiens) (UniProt P25098); experiment: GRK2 binders displacing RNA aptamer, biochemical, validation, human GRK2, bead flow cytometry (AID 488806;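 active = aptamer binding inhibition above 30%, about 3 SD of noise from non-fluorescent compounds; inactive = inhibition at or below 30%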); details: bead-bound GRK2, FAM-aptamer displacement, at 10 µM, stronger effect = higher value
[10] = biological target: AP-2 complex subunit beta (Homo sapiens) (UniProt P63010); experiment: beta-arrestin/AP2 interaction blockers – biochemical, validation set, GST-AP2 beads, flow cytometry, pilot screen (AID 504541;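 active = inhibition above 54%, about 3 SD of non-fluorescent compounds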;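 note: AP2 carries R879A mutation and is captured from E. coli lysate; bead-bound FITC arrestin peptide fluorescence measuring arrestin peptide binding to AP2; 0% = DMSO wells and 100% = excess unlabeled arrestin peptide control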); details: FITC arrestin peptide, at 10 µM, stronger effect = higher value, AP2 beta2 appendage fragment, R879A mutant
[11] = cytosolic pH regulators acting via V-ATPase – S. cerevisiae, pHLuorin, HTS validation (AID 504600; in the data active = response above about 15%;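 note: plate controls were DMSO for no effect and reference compound for full effect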); details: V-ATPase proton transport, at 10 µM, stronger effect = higher value
[12] = system: anti-desmoglein-3 scFv antibody binding to human DSG3; experiment: blockers of pathogenic pemphigus antibody–desmoglein-3 binding – biochemical, validation compound set, bead-based, flow cytometry, pilot screen (AID 588368;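 active = binding below the plate cutoff, the plate median minus 3 SD, with a reading above zero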;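 note: signal is the median channel fluorescence of bead-bound GFP antibody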); details: Protein G beads, DSG3-Fc, scFv-GFP binding, at 10 µM, stronger effect = lower value
[13] = Nile Red efflux blockade in pump-expressing yeast – validation compound set, multiplex, phenotypic, pilot screen (AID 588506;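 active = efflux inhibition above 0.42, the validation set average plus 4 SD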;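 note: Nile Red retained in cells so higher fluorescence means more efflux inhibition; 0 = negative control wells and 1 = enniatin B 25 µM full block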); details: S. cerevisiae pump-expressing triplex, Nile Red efflux flow cytometry; at 10 µM; stronger effect = higher value; the pumps come from Candida albicans
[14] = biological target: ATP-binding cassette sub-family B member 6 (Homo sapiens) (UniProt Q9NP58); experiment: blockers of ABCB6-driven porphyrin uptake – K562-ABCB6 cells, flow cytometry, validation set, pilot screen (AID 588550); details: K562-ABCB6 porphyrin accumulation, 1 h, at 10 µM, stronger effect = higher value;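 note: 0% = DMSO wells and 100% = benzethonium chloride 70 µM positive control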
[15] = AML differentiation inducers, ER-HoxA9 marrow cells – cell-based, GFP/MAC1 double positive, flow cytometry, validation set, primary screen (AID 588685;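 active = differentiation response of at least 50%, scaled between solvent and reference control, from cells with both markers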;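 note: compound exposure lasts four days before antibody staining and flow analysis; 0% = DMSO wells and 100% = 5 µM fulvestrant positive control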); details: stronger effect = higher value, normalized: vehicle 0, fulvestrant 100
[16] = biological target: Beta-2 adrenergic receptor (Homo sapiens) (UniProt P07550); experiment: agonist-induced loss of surface beta2AR – cell-based, FAP fluorogen, flow cytometry, validation set, pilot screen (AID 504459;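 active = percent response above 42, roughly 3 SD of non-fluorescent test compounds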;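 note: agonist-driven loss of surface beta2AR via internalization measured by FAP dye flow cytometry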); details: Am2.2-beta2AR cells, at 10 µM, stronger effect = higher value
Sequence of Beta-2 adrenergic receptor (Homo sapiens) (P07550 whole entry, looked up): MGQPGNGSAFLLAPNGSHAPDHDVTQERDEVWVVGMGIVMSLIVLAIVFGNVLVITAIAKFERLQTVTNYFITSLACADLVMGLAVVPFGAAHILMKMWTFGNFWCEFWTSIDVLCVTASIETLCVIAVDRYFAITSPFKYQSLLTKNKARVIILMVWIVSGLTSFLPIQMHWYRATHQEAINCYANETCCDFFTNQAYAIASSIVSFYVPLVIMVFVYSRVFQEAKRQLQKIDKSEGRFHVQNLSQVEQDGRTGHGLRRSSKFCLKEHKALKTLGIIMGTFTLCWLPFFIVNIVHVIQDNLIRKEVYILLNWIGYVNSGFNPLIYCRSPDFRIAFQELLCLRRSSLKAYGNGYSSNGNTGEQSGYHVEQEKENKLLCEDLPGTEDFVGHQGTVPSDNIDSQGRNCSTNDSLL

Sequence of ATP-binding cassette sub-family B member 6 (Homo sapiens) (Q9NP58 whole entry, looked up): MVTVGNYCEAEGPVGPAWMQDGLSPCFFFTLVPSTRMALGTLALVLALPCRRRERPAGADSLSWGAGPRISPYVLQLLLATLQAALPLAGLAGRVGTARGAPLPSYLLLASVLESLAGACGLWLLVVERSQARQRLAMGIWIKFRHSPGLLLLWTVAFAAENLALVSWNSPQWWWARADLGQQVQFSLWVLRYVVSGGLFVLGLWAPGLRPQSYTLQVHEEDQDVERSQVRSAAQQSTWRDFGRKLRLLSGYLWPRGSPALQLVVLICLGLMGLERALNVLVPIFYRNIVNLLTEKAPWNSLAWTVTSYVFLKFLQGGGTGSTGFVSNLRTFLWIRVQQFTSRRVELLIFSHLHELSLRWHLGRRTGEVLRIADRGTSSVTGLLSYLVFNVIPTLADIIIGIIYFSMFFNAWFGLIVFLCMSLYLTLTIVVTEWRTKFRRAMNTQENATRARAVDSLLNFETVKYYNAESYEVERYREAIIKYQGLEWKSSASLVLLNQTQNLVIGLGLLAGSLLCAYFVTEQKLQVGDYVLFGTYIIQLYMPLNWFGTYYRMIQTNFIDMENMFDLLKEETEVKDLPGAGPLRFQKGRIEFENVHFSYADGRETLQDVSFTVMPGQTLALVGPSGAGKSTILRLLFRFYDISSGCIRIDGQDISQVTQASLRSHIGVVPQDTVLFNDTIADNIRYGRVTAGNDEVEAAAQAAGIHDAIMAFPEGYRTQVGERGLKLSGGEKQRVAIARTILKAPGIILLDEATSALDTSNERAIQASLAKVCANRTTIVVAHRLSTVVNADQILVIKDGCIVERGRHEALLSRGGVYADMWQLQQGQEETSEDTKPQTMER
Sequence of Integrin beta-1 (Homo sapiens) + Integrin alpha-4 (Homo sapiens) (P05556 whole entry, looked up): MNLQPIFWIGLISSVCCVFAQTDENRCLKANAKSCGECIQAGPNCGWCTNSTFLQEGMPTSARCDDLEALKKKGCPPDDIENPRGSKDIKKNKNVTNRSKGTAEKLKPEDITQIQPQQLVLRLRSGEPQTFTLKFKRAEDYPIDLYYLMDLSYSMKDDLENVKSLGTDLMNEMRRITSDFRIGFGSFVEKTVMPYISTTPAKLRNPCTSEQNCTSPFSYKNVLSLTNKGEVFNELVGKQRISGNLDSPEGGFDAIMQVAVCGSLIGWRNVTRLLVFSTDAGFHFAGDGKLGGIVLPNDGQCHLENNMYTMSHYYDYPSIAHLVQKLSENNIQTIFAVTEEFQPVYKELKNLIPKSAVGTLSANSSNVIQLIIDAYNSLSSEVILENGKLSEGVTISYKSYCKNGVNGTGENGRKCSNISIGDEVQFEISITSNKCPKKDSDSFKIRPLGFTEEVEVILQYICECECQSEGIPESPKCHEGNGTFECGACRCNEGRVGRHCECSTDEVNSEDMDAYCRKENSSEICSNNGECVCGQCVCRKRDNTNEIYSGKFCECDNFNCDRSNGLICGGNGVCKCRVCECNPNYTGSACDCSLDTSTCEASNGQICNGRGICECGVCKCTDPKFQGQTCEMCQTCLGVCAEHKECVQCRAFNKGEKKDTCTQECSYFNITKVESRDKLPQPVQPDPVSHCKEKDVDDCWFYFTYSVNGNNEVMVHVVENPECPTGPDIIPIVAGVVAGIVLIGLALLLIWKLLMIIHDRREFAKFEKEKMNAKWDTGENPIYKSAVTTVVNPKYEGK
Sequence of Integrin beta-1 (Homo sapiens) + Integrin alpha-4 (Homo sapiens) (P13612 whole entry, looked up): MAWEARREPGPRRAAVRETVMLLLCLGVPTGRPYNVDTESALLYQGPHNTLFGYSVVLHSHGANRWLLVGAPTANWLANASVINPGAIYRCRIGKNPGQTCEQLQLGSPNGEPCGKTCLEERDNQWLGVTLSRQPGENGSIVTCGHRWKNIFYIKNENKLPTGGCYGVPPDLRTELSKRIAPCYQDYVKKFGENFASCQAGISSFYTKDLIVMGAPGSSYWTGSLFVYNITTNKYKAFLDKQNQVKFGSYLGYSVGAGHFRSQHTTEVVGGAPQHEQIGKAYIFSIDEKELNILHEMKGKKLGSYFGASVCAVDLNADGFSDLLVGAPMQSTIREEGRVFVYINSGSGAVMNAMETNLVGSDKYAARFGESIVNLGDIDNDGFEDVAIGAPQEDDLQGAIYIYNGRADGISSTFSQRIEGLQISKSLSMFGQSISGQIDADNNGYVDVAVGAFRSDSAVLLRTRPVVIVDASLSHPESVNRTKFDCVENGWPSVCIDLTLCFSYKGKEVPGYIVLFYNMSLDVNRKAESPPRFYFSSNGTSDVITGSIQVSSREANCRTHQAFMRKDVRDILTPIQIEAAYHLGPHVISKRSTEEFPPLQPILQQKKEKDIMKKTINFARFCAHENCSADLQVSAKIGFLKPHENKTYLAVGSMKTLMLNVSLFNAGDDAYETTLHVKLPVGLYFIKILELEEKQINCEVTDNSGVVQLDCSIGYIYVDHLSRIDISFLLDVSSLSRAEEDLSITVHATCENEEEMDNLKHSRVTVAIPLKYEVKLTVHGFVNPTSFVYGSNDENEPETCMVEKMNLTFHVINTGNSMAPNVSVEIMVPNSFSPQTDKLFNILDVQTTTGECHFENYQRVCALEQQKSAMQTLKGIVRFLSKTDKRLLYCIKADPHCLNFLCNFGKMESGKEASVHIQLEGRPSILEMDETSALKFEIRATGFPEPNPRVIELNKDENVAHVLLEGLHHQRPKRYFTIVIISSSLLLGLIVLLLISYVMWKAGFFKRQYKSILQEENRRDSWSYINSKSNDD
Sequence of Beta-adrenergic receptor kinase 1 (Homo sapiens) (P25098 whole entry, looked up): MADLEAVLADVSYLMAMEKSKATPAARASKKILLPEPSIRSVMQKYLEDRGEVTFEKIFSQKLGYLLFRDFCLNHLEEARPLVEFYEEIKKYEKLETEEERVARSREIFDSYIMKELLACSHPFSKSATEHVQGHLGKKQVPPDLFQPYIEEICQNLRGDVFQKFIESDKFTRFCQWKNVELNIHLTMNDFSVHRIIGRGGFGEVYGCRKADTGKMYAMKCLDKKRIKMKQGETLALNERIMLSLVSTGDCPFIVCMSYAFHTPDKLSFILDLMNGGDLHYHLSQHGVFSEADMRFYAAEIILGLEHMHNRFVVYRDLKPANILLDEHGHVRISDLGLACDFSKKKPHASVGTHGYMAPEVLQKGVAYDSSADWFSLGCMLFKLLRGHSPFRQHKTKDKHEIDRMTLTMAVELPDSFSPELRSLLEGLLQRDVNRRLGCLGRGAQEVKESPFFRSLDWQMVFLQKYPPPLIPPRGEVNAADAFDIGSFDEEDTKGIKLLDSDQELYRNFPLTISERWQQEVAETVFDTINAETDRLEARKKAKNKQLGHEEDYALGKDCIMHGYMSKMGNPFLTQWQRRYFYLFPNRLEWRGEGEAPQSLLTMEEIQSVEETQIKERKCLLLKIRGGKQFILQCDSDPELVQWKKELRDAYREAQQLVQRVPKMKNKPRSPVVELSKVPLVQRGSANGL
Sequence of AP-2 complex subunit beta (Homo sapiens) (P63010 whole entry, looked up, the tested form may be a part, one chain of several): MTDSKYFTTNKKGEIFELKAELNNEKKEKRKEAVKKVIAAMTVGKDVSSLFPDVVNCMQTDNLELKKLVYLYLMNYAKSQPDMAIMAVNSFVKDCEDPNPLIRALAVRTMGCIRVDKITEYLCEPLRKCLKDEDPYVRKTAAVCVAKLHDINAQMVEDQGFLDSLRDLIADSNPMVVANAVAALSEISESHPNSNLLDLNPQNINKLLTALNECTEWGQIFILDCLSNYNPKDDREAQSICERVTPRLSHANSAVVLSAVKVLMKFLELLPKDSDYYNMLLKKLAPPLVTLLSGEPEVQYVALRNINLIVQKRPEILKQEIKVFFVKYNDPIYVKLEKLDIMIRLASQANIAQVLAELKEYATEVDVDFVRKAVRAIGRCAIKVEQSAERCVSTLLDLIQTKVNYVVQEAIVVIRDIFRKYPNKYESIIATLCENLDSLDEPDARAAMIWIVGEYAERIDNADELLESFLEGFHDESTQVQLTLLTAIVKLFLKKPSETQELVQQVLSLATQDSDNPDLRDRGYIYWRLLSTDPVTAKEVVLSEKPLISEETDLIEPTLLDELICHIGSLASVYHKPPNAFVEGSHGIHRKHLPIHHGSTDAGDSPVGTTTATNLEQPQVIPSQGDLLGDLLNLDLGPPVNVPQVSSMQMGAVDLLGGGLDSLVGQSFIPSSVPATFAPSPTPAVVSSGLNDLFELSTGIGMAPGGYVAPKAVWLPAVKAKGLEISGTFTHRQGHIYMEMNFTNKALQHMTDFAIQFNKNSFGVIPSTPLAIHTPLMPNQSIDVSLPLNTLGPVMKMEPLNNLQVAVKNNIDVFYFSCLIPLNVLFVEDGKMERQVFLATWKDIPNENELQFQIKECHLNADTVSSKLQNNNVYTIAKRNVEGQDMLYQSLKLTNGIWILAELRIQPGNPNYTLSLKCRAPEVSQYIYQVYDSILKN

Cc1ccc(C(CC(=O)NCc2ccco2)c2ccc(OC(C)C)cc2)cc1 (stereo not given)
active: efflux inhibition (fraction of control) [13] 0.67
inactive: percent of DMSO control GFP [1] 99.8% | GFP response vs DMSO [2] 106% | percent response of DMSO control [3] 96.9% | GFP response vs DMSO [4] 103% | GFP response, % of DMSO [5] 96.9% | vesicle binding response [6] 165% | inhibition [7] -138% | superoxide response (% of plate) [8] 103% | aptamer binding inhibition [9] 2% | inhibition [10] 37.9% | response [11] -2.51% | binding (% of control) [12] 97.7% | inhibition [14] 12% | differentiation response [15] -6.66%
60.4%: double positive events [6]

CN1CCC(=C2c3ccccc3CC(=O)c3sccc32)CC1
inactive: percent of DMSO control GFP [1] 101% | GFP response vs DMSO [2] 101% | percent response of DMSO control [3] 108% | GFP response vs DMSO [4] 94.8% | GFP response, % of DMSO [5] 101% | vesicle binding response [6] 136% | inhibition [7] -3.77% | superoxide response (% of plate) [8] 96.5% | aptamer binding inhibition [9] -2% | response [16] 11.7% | inhibition [10] -10.2% | response [11] 1.45% | binding (% of control) [12] 105% | inhibition [14] 4% | differentiation response [15] -14.8%
62.4%: double positive events [6]

C[C@]12CC[C@H]3C(=CCc4cc(O)ccc43)[C@@H]1CCC2=O
59.4%: double positive events [6]
inactive: percent of DMSO control GFP [1] 101% | GFP response vs DMSO [2] 94.8% | percent response of DMSO control [3] 90% | GFP response vs DMSO [4] 110% | GFP response, % of DMSO [5] 92.1% | vesicle binding response [6] 172% | inhibition [7] 7.22% | superoxide response (% of plate) [8] 102% | aptamer binding inhibition [9] 7% | inhibition [10] 2.28% | response [11] -1.47% | binding (% of control) [12] 103% | efflux inhibition (fraction of control) [13] 0.25 | inhibition [14] 4% | differentiation response [15] 1.41%

CCC(C)NCCOCCOc1ccc(Cl)c2ccccc12 (stereo not given)
56.7%: double positive events [6]
inactive: percent of DMSO control GFP [1] 96.6% | GFP response vs DMSO [2] 123% | percent response of DMSO control [3] 107% | GFP response vs DMSO [4] 99% | GFP response, % of DMSO [5] 96.1% | vesicle binding response [6] 204% | inhibition [7] 26.8% | superoxide response (% of plate) [8] 83.4% | aptamer binding inhibition [9] -5% | response [16] 34.5% | response [11] -0.59% | binding (% of control) [12] 108% | efflux inhibition (fraction of control) [13] 0.09 | inhibition [14] 6% | differentiation response [15] 24.6%

O=c1ccn([C@@H]2O[C@H](CO)[C@@H](O)[C@H]2O)c(=O)[nH]1
63.9%: double positive events [6]
inactive: percent of DMSO control GFP [1] 102% | GFP response vs DMSO [2] 102% | percent response of DMSO control [3] 93.8% | GFP response vs DMSO [4] 98.3% | GFP response, % of DMSO [5] 109% | vesicle binding response [6] 124% | inhibition [7] 11.7% | superoxide response (% of plate) [8] 99.8% | aptamer binding inhibition [9] 3% | response [16] -22.4% | inhibition [10] 10.2% | response [11] 1.83% | binding (% of control) [12] 102% | inhibition [14] 1% | differentiation response [15] 24.6%

COc1ccc(CN(CCN(C)C)c2ccccn2)cc1
inactive: percent of DMSO control GFP [1] 102% | GFP response vs DMSO [2] 107% | percent response of DMSO control [3] 108% | GFP response vs DMSO [4] 103% | GFP response, % of DMSO [5] 107% | vesicle binding response [6] 60% | inhibition [7] 2.66% | superoxide response (% of plate) [8] 109% | aptamer binding inhibition [9] 0% | response [16] -10.3% | inhibition [10] -5.39% | response [11] 0.3% | binding (% of control) [12] 99.3% | inhibition [14] 4% | differentiation response [15] 2.2%
60.3%: double positive events [6]

Nc1nnc(-c2cccc(Cl)c2Cl)c(N)n1
inactive: percent of DMSO control GFP [1] 101% | GFP response vs DMSO [2] 108% | percent response of DMSO control [3] 103% | GFP response vs DMSO [4] 100% | GFP response, % of DMSO [5] 103% | vesicle binding response [6] 120% | inhibition [7] 9.63% | superoxide response (% of plate) [8] 110% | aptamer binding inhibition [9] 2% | response [16] 6.9% | inhibition [10] -13.2% | response [11] -3.91% | binding (% of control) [12] 94.9% | inhibition [14] 4% | differentiation response [15] -8.96%
49.8%: double positive events [6]

Cn1cc(CN2CCCC(CO)(Cc3cccc(Cl)c3)C2)cn1 (stereo not given)
inactive: percent of DMSO control GFP [1] 98% | GFP response vs DMSO [2] 102% | percent response of DMSO control [3] 98.2% | GFP response vs DMSO [4] 97.2% | GFP response, % of DMSO [5] 99.5% | vesicle binding response [6] 57.6% | inhibition [7] 9.71% | superoxide response (% of plate) [8] 92.7% | aptamer binding inhibition [9] 0% | response [16] 30.5% | response [11] -0.03% | binding (% of control) [12] 102% | efflux inhibition (fraction of control) [13] -0.66 | inhibition [14] 2% | differentiation response [15] -1.88%
59.5%: double positive events [6]

O=C(NCCCCCc1nc2ccccc2[nH]1)c1ccccc1Cl
62.5%: double positive events [6]
active: efflux inhibition (fraction of control) [13] 0.69
inactive: percent of DMSO control GFP [1] 101% | GFP response vs DMSO [2] 107% | percent response of DMSO control [3] 98.6% | GFP response vs DMSO [4] 95.9% | GFP response, % of DMSO [5] 103% | vesicle binding response [6] 124% | inhibition [7] -7.79% | superoxide response (% of plate) [8] 102% | aptamer binding inhibition [9] 3% | response [16] 25.8% | response [11] -2.36% | binding (% of control) [12] 109% | inhibition [14] 6% | differentiation response [15] 10.1%

N/C(=N\OS(=O)(=O)c1ccc2ccccc2c1)c1cccnc1
inactive: percent of DMSO control GFP [1] 103% | GFP response vs DMSO [2] 104% | percent response of DMSO control [3] 95.9% | GFP response vs DMSO [4] 99.4% | GFP response, % of DMSO [5] 97.5% | vesicle binding response [6] 133% | inhibition [7] 2.56% | superoxide response (% of plate) [8] 96.2% | aptamer binding inhibition [9] 2% | inhibition [10] 45.4% | response [11] -4.42% | binding (% of control) [12] 108% | efflux inhibition (fraction of control) [13] 0.29 | inhibition [14] 6% | differentiation response [15] -13.1%
61.4%: double positive events [6]
